Shown are actives, neighbours in structure and some others; about 2.4% of the full set was active somewhere.
Abeta yeast res – A-beta toxicity reversal in yeast | AID 1347071 | 0.063% of 410,000 active | Potency, µM (top dose mostly 46.1 µM), hits mostly activators | yeast expressing A-beta42, growth rescue, OD600, 48 h; response scale: 0% DMSO, 100% iron-clioquinol control; also: nearly all actives have a fitted effect of over 55% in size
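Growth rescue measured by 600 nm absorbance after 48 h yeast culture at 30 C with compound. Values normalized between DMSO and an equimolar ferric chloride plus clioquinol control.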
TDP43 rescue – inhibitors of TDP-43 toxicity in yeast; TDP-43 expressing yeast growth rescue, BacTiter-Glo, 24 h; Potency, µM (doses to about 46.1 µM), without a hit: top-dose growth rescue (activation), actives largely listed as activators; 1.8% of 410,000 active; AID 652104; also: % of control where 0% means no effect; nearly all actives have a fitted effect of over 50% in size
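Yeast expressing TDP-43 (pregrown in raffinose, seeded at OD600=0.02 in galactose medium) exposed to compounds 24 hr at 30 deg C. Growth read by BacTiter-Glo luminescence; rescue of toxicity appears as increased signal.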
Mito fusion act – inhibitors of mitochondrial division or activators of mitochondrial fusion; Potency, µM (doses to about 46.1 µM), for the others: top-dose growth rescue (activation), actives largely listed as activators; S. cerevisiae fusion-defective mutant growth rescue, CellTiterGlo 48 h; 0.23% of 320,000 active; also: % of control where 0% means no effect; nearly all actives have a fitted effect of over 45% in size
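Yeast fusion mutant, YPEG (non-fermentable carbon), compound, 48 h at 37C non-permissive; CellTiterGlo added, 10 min RT, luminescence read. Rescued growth = division inhibition.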
FUS suppressor – FUS proteinopathy suppression in yeast; S. cerevisiae FUS-expressing, growth rescue, OD600, 24 h; Potency, µM (top dose mostly 76.6 µM), usual class: activators; 0.24% of 390,000 active;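 also: plate controls were DMSO vehicle for no effect and reference control for full effect; nearly all actives have a fitted effect of over 55% in size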
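Yeast expressing FUS under galactose induction, OD 0.005 in 2% galactose medium; compounds in a dilution series, 24 h at 30C. Growth rescue by absorbance at 600 nm; CP55940 positive control, DMSO negative.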
aSyn rescue – inhibitors of alpha-synuclein toxicity in yeast; Potency, µM (series often up to 46.1 µM), for inactives: at the highest dose growth rescue (activation), usual class: activators; AID 652106; Yeast expressing alpha-synuclein, growth rescue, BacTiter-Glo, 24 h; 0.14% of 370,000 active; also: % of control where 0% means no effect; nearly all actives have a fitted effect of over 65% in size
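Readout is rescue of growth in alpha-synuclein-expressing yeast, so inhibitors of toxicity appear as activators. Growth after 24 hr at 30 deg C in galactose medium is quantified by luminescence.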
A-T KAP1 phos – candidate therapy for ataxia-telangiectasia. F2112 A-T fibroblasts, KAP-1 phosphorylation AlphaLISA; neocarzinostatin DNA damage 30 min before lysis. 0.19% of 320,000 active. Potency, µM (series often up to 57.5 µM), without a hit: at the top dose activation, usual class: activators. AID 485349; also: % of control where 0% means no effect; nearly all actives have a fitted effect of over 45% in size
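hTERT-immortalized A-T patient fibroblasts (F2112), 500 cells/well in OPTI-MEM, 1% FBS, got compounds for 60 min, then NCS for 30 min at 37C. Lysates were then assayed for phospho-KAP-1 by AlphaLISA (anti-pKAP1 donor, anti-KAP1 acceptor beads), 6 hr at 25C.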
The depositor's hits bear a star; i = inactive; u = inconclusive; x = not tested or not shown; [ ] = another dose, or the depositor's remark. Calls follow the shape of the dose curve; as a rule, active = well fitted curve in the direction sought with a large enough effect; inconclusive = small, poorly fitted or top-dose-only effect, or another doubt; inactive = no such curve, though single readings can be large; an effect the other way counts as inactive or inconclusive. Potency is read from the fitted curve at half-maximal effect.

SMILES	Abeta yeast res	TDP43 rescue	Mito fusion act	FUS suppressor	aSyn rescue	A-T KAP1 phos
Cc1c(Cl)cccc1NC(=O)CSc1nc(=O)n(CCN2CCOCC2)c2c1CCC2	i	19%	x	i	x	x
CC(C)C(=O)N1CC[C@H]2[C@H](CCCN2Cc2ccccc2)C1	x	x	x	i	x	x
CCc1ccc(OC)c(-c2csc(N)n2)c1	i	16%	u	i	-23%	-3%
CCOC(=O)C1=C[C@@H](C(C)(C)C)N(S(=O)(=O)c2ccc(C)cc2)[C@H]1c1ccccc1	i	0%	x	i	-21%	x
Cc1cccc(Cn2cc(CN3CC(N(C)CCCOC(=O)c4cc(C)cc(C)c4)CS3(=O)=O)nn2)c1 (stereo not drawn)	x	x	x	i	x	x
CCOc1ccc(C2=NC(c3cccs3)=Nc3ccc(CC)cc3N2)cc1OCC	i	12%[9.22 µM]	x	u	x	x
CCCCn1c(CN2CCN(c3cccc(Cl)c3)CC2)nc2c1c(=O)n(C)c(=O)n2C	i	20µM*	27%	i	2%	-5%
O=C1NC[C@H](c2ccccc2)OC(=O)[C@H](Cc2ccc(F)cc2)CC/C=C/C[C@H]1CC(=O)N(CCO)Cc1ccccc1	i	7%	x	32µM*	-1%	-8%
CCC(=O)Nc1c(C(=O)Nc2ccc3c(c2)OCCO3)oc2ccccc12	i	11µM*	3%	i	6%	0%
CCN(Cc1ccccc1)C(=O)C1C2C=CC3(CN(Cc4ccccc4)C(=O)C13)O2 (stereo not drawn)	x	x	x	i	x	x
O=C(c1cc(F)ccc1F)C1CCCN(C(=O)c2cccs2)C1 (stereo not drawn)	i	11%	8%	i	1%	1%
O=c1c(N2CCc3ccccc3C2)csc2ccc(F)cc12	i	u	x	i	x	x
O=C(Nc1cccc(C(F)(F)F)c1)C1Cc2c(-c3ccccc3)ccnc2O1 (stereo not drawn)	u	35µM*	x	i	u	x
O=C(N/N=C/c1ccc2c(c1)OCO2)c1cccc2ccccc12	i	-14%	-4%	i	0%	2%
O=C(CSc1nc2ccccc2c2c1CCCC2)N1CCOCC1	i	10µM*	1%	i	u	7%
Cc1ccc(C23CC4CC(CC(CC(=O)NC(C)(C)CO)(C4)C2)C3)cc1	i	35µM*	18µM*	i	2%	-9%
CCOCC(=O)Nc1nc2ccc(OCC)cc2s1	i	16%	-8%	i	19%	1%
O=C(NCCCN1CCN(c2ccc(F)cc2)CC1)Nc1ccccc1	x	x	x	i	x	x
CCc1ccc(CN(C)C(=O)CCc2nc3ccccc3n(-c3ccc(OC)cc3)c2=O)cc1	i	18µM*	4%	u	20%	-2%
O=C(NCCN1C(=O)C2C3C=CC(C3)C2C1=O)c1cc(F)cc(F)c1 (stereo not drawn)	x	x	x	i	x	x
COc1ccc2c(c1)CC/C(=C/c1ccncc1)C2=O	i	1%	6%	i	-2%	2%
COC(=O)N1C(=O)[C@](c2ccc(OC)cc2)(C(C)C)N1C(=O)OC	i	18µM*	-1%	i	19%	0%
CN(C(=O)CSc1ncnc2ccccc12)C1CCCCC1	i	13µM*	0%	i	4%	0%
COc1ccc(C)cc1NC(=O)COC(=O)c1ccc([N+](=O)[O-])o1	i	11µM*	-6%	i	2%	2%
O=C(c1cccs1)N1CC[C@H]2[C@H](CCCN2Cc2cc(F)cc(F)c2)C1	x	x	x	i	x	x
SMILES	Abeta yeast res	TDP43 rescue	Mito fusion act	FUS suppressor	aSyn rescue	A-T KAP1 phos
CC(=O)c1ccc(NC(=O)Cn2c(=O)n(Cc3ccco3)c(=O)c3sc4ccccc4c32)cc1	i	1%	x	i	x	x
Cc1ccccc1-n1c(-c2csc(C)c2C)n[nH]c1=S	4.5µM*	u	-2%	i	15%	2%
O=C(CNC(c1ccccc1)c1ccccc1)Nc1c(F)cccc1F	i	9%	16%	i	3%	-3%
O=C(Cn1c(=O)ccc2cc(S(=O)(=O)N3CCCC3)ccc21)NCc1ccc(F)cc1	i	11%	x	i	-1%	x
O=S(=O)(NCCc1ccc(Cl)cc1)c1ccc(N2CCCCS2(=O)=O)cc1	i	15%[9.22 µM]	x	i	x	x
COC(=O)[C@]12C[C@H](CC(=O)NCCCN3CCCC3=O)C(=O)N(CCC3=CCCCC3)C1=C[C@H](C(C)C)O[C@@H]2C1CC1	x	x	x	i	x	x
Cc1ccc(/C=C/C(=O)c2ccc(O)cc2)cc1	i	3%	21%	u	-6%	2%
Nc1ccc(-c2nc3ncccc3o2)cc1	u	13%	2%	i	16µM*	7%
Cc1cc(/C=N/NC(N)=S)c(C)n1-c1ccc(Br)cc1	i	u	-12%	i	-4%	0%
Cc1ccc(-c2ccc(CCC(=O)O)o2)cc1	i	u	4%	i	23%	-2%
Cn1c(=O)n(C)c2cc(N3CCCCC3)c(NC(=O)c3ccccc3)cc21	i	17%	4%	i	-1%	1%
COc1cc(SC)ccc1C(=O)N1CCN(Cc2ccccc2)CC1	i	2%	4%	i	0%	4%[11.5 µM]
Cc1ccc(C)c(C(=O)CSc2nnnn2-c2cccnc2)c1	i	11µM*	0%	i	10%	-4%
Cc1[nH]n(-c2ccccc2)c(=O)c1/C=N/NC(=O)c1ccccc1F	10µM*	u	-8%	i	9%	-18%
C=CCNc1nc(-c2cc3ccccc3o2)cs1	i	13µM*	0%	x	-1%	-3%
O=C(CN(C(=O)OCC1c2ccccc2-c2ccccc21)[C@@H](Cc1ccccc1)C(=O)O)OCc1ccc(C(=O)NCc2ccccc2)cc1	x	x	x	25µM*	x	x
Cc1ccccc1Oc1ncnc2sccc12	i	11µM*	-2%	i	-16%	2%
Cc1ccc(S(=O)(=O)CCC(=O)OCC(=O)c2cc(C)ccc2C)cc1	i	u	1%	i	5%	-2%
CCCn1c2ccccc2c2cnn(CC(=O)NCC3CCN(Cc4ccc(F)cc4)CC3)c(=O)c21	i	7%	x	i	x	x
CN(C)c1cc(Nc2ccc(O)cc2)c([N+](=O)[O-])c2nonc12	i	-3%	3%	i	4%	7.1µM*
O=C(Cc1ccccc1)N(Cc1cccnc1)c1nc2c(F)cc(F)cc2s1	i	18µM*	x	i	x	x
COc1cccc2sc3ccc(C#Cc4ccc(N)cc4)cc3c(=O)c12	i	-2%	0%	32µM*	1%	-4%
CN(C(=O)COC(=O)c1ccccc1OCC(=O)Nc1ccc(Br)cc1)c1ccccc1	x	x	x	x	5%	x
COc1ccc(Cl)cc1-c1cc(C(=O)NCc2ccco2)[nH]n1	i	u	x	i	13%	x
COC(=O)[C@]1(Cc2ccccc2)N[C@H](c2ccc(-c3cccc(Cl)c3)c(OC)c2)[C@@H]2C(=O)N(C)C(=O)[C@@H]21	i	15%	x	14µM*	3%	x
CC(C)Cc1nnc(NC(=O)c2ccc3c(c2)OCCO3)s1	i	20µM*	8%	i	1%	-3%

High-throughput results: PubChem, National Center for Advancing Translational Sciences (NCATS)
